From PubChem BioAssay (NCI) come the findings set out here.

Compounds without any hit were thinned out: in the full panel of roughly 83,000, 20% have a hit.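 Step 1: grow cells in 96-well plates. Step 2: add test compound at a single concentration. Step 3: incubate 48 h. Step 4: record percent growth.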 A number with no mark means an inactive call. Active and inactive are the calls of the source. The calls were made as follows: active = growth percent below 10; inactive = the rest.

Test systems include HCT-15 colon; HT29 colon; SNB-75 CNS; SNB-19 CNS; U251 CNS; PC-3 prostate; SK-MEL-5 melanoma; UACC-62 melanoma; LOX IMVI melanoma; SK-MEL-28 melanoma; EKVX NSCLC; SN12C renal; UO-31 renal; TK-10 renal; ACHN renal; CAKI-1 renal; A498 renal; CCRF-CEM leukemia; MOLT-4 leukemia.
Common to all, as to assay: NCI-60 one-dose screen, 48 h (100 = growth as untreated, 0 = no growth, -100 = all killed)
Holding throughout (conditions): 10 µM unless noted

In the case of `Cc1ccc(-[n+]2c3cc(N)c(C)cc3nc3cc(C)c(Nc4ccccc4)cc32)cc1`, the growth with HCT-15 colon was -69.8% (active); in the test with HT29 colon, -73.9% (active); in the test with SNB-75 CNS, -68.5% (active); with SNB-19 CNS, -82.3% (active); in the test on U251 CNS it was -75.1% (active); in the test on PC-3 prostate, -29.1% (active). Further, the growth was -100% (active) in the test on SK-MEL-5 melanoma; -73.5% (active) with UACC-62 melanoma; -100% (active) with LOX IMVI melanoma; -69.6% (active) with SK-MEL-28 melanoma; -22.6% (active) with EKVX NSCLC; -70.6% (active) in the test on SN12C renal. Moreover, the growth was -86.8% (active) with UO-31 renal; -18.4% (active) in the test on TK-10 renal; -92% (active) in the test with ACHN renal; -42.2% (active) with CAKI-1 renal; -84.5% (active) with A498 renal; 1.93% (active) in the test on CCRF-CEM leukemia. In addition, in the test with MOLT-4 leukemia, the growth was -2.02% (active).
Consider `C=CC(=O)Nc1cccc(Nc2nc(Nc3ccc(N4CCN(C(C)=O)CC4)cc3OC)ncc2C(F)(F)F)c1`, for which the growth was 5% (active) in the test with HCT-15 colon; -7.05% (active) in the test with HT29 colon; 16.1% in the test on SNB-75 CNS; 39.6% with SNB-19 CNS; 30.1% in the test on U251 CNS; 27.6% in the test with PC-3 prostate. Also, the growth in the test on SK-MEL-5 melanoma was 6.86% (active); in the test with UACC-62 melanoma it was 11.1%; in the test on LOX IMVI melanoma, 6.36% (active); in the test with SK-MEL-28 melanoma, 50.6%; in the test on EKVX NSCLC it was 1.17% (active); in the test on SN12C renal, 20.7%. Further, the growth is -18.3% (active) in the test on UO-31 renal; -24.6% (active) in the test with TK-10 renal; 5.26% (active) in the test with ACHN renal; -13.1% (active) in the test with CAKI-1 renal; -47.1% (active) in the test with A498 renal; 19.2% with CCRF-CEM leukemia. For the same compound, the growth with MOLT-4 leukemia is 12.6%.
For the compound `Nc1ccc(S(=O)(=O)O)c2cc(S(=O)(=O)O)cc(O)c12`, the growth in the test with HCT-15 colon was 101%; with HT29 colon it was 108%; with SNB-75 CNS, 113%; in the test with SNB-19 CNS, 105%; in the test on U251 CNS it was 108%; in the test with PC-3 prostate it was 97.8%. Besides, the growth in the test with SK-MEL-5 melanoma is 103%; with UACC-62 melanoma, 112%; in the test with LOX IMVI melanoma, 90.2%; in the test on SK-MEL-28 melanoma it was 97.1%; in the test with EKVX NSCLC, 101%; in the test on SN12C renal it was 102%. Further, the growth in the test on UO-31 renal is 107%; in the test on TK-10 renal, 105%; in the test on ACHN renal, 104%; in the test on CAKI-1 renal, 100%; in the test on A498 renal, 107%; in the test with CCRF-CEM leukemia it was 102%. The growth in the test on MOLT-4 leukemia is 101%.
Consider `Cc1cc([C@@H](C)Nc2ccccc2C(=O)O)c2nc(N3CCOCC3)cc(=O)n2c1`, for which the growth with HCT-15 colon is 44.5%; in the test with HT29 colon, 35.9%; in the test with SNB-75 CNS it was -19.5% (active); with SNB-19 CNS, 52.8%; in the test on U251 CNS, 55.4%; in the test with PC-3 prostate, 30.5%. Further, the growth is 52.5% in the test with SK-MEL-5 melanoma; 14% with UACC-62 melanoma; 30.1% with LOX IMVI melanoma; 43.9% in the test on SK-MEL-28 melanoma; 61.7% with EKVX NSCLC; 44.1% in the test with SN12C renal. Further, the growth is 15.7% in the test with UO-31 renal; 42.6% in the test on TK-10 renal; 46.3% in the test on ACHN renal; 18.9% with CAKI-1 renal; -36.7% (active) in the test on A498 renal; 23.5% in the test on CCRF-CEM leukemia. For the same compound, the growth in the test on MOLT-4 leukemia was 20.6%.
With `COc1cc2ncnc(Nc3ccc(F)c(Cl)c3)c2cc1NC(=O)/C=C/CN1CCCCC1`, the growth in the test on HCT-15 colon was -49.7% (active); with HT29 colon, -63.4% (active); with SNB-75 CNS, -97.8% (active); in the test with SNB-19 CNS it was -47.5% (active); in the test with U251 CNS, -77.1% (active); in the test with PC-3 prostate, -58.3% (active). The growth in the test with SK-MEL-5 melanoma was -99.8% (active); in the test with UACC-62 melanoma it was -84.3% (active); in the test with LOX IMVI melanoma, -90.2% (active); with SK-MEL-28 melanoma, -85.5% (active); in the test with EKVX NSCLC it was -40.3% (active); in the test on SN12C renal, -76.1% (active). The growth in the test with UO-31 renal is -90.2% (active); in the test on TK-10 renal, -88.8% (active); in the test with ACHN renal, -97.9% (active); in the test on CAKI-1 renal, -85.4% (active); in the test on A498 renal it was -80.4% (active); in the test with CCRF-CEM leukemia it was 6.37% (active). For the same compound, in the test on MOLT-4 leukemia, the growth is -13.1% (active).
As to `CC[C@@H]1C(=O)N(C)c2cnc(Nc3ccc(C(=O)NC4CCN(C)CC4)cc3OC)nc2N1C1CCCC1`, the growth in the test with HCT-15 colon is 4.6% (active); in the test with HT29 colon it was -3.91% (active); in the test with SNB-75 CNS it was -0.626% (active); in the test with SNB-19 CNS it was 31.3%; in the test on U251 CNS, 12.7%; with PC-3 prostate, 28%. The growth is -80.6% (active) with SK-MEL-5 melanoma; 11.6% with UACC-62 melanoma; -73.5% (active) in the test with LOX IMVI melanoma; 34.4% with SK-MEL-28 melanoma; 31.6% in the test with EKVX NSCLC; 2.27% (active) in the test with SN12C renal. The growth in the test on UO-31 renal was 13.4%; with TK-10 renal, 14.9%; with ACHN renal, 21.2%; with CAKI-1 renal it was 23%; with A498 renal, -28.3% (active); in the test on CCRF-CEM leukemia, -0.208% (active). For the same compound, the growth in the test with MOLT-4 leukemia was -14% (active).
`CCn1cc(-c2ccnc3[nH]c(-c4cccc(CN(C)C)c4)cc23)c(-c2ccc(NC(=O)N(C)C)cc2)n1`: the growth was 24.6% in the test on HCT-15 colon; -7.89% (active) in the test with HT29 colon; -52.6% (active) in the test on SNB-75 CNS; 55% in the test on SNB-19 CNS; 38.2% in the test with U251 CNS; 30.6% in the test on PC-3 prostate. For the same compound, the growth was 37.5% with SK-MEL-5 melanoma; 39.9% in the test with UACC-62 melanoma; -76.9% (active) with LOX IMVI melanoma; 45.2% in the test with SK-MEL-28 melanoma; 55.4% in the test on EKVX NSCLC; 24.1% with SN12C renal. Further, the growth is -10.7% (active) in the test on UO-31 renal; 44.3% in the test on TK-10 renal; 15.4% in the test with ACHN renal; 6.96% (active) with CAKI-1 renal; -34.1% (active) in the test on A498 renal; 4.15% (active) with CCRF-CEM leukemia. Besides, the growth with MOLT-4 leukemia is 7.17% (active).
As for `COCCN1CCN(Cc2ccc(-c3n[nH]c4c3C(=O)c3c(NC(=O)NN5CCOCC5)cccc3-4)cc2)CC1`, the growth is -13.6% (active) in the test with HCT-15 colon; -22.3% (active) with HT29 colon; -37.6% (active) in the test on SNB-75 CNS; 2.99% (active) in the test on SNB-19 CNS; 1.69% (active) in the test with U251 CNS; 3.15% (active) in the test with PC-3 prostate. The growth with SK-MEL-5 melanoma was -23.8% (active); with UACC-62 melanoma it was -44.9% (active); in the test on LOX IMVI melanoma it was -77.2% (active); in the test on SK-MEL-28 melanoma, -39.7% (active); with EKVX NSCLC, -3.26% (active); in the test on SN12C renal, 7.64% (active). The growth in the test with UO-31 renal was -14.2% (active); with TK-10 renal, -30.9% (active); in the test with ACHN renal, 3.84% (active); with CAKI-1 renal, -18.3% (active); in the test on A498 renal it was -22% (active); in the test on CCRF-CEM leukemia, -15.3% (active). Besides, in the test on MOLT-4 leukemia, the growth was -15% (active).
